The target of experiment [1] is Tyrosine-protein kinase SYK (Homo sapiens) (UniProt P43405). Particulars: at 10 µM.
For experiment [2], the target named is T1, Mitogen-activated protein kinase kinase kinase 7 (Homo sapiens) (UniProt O43318).
T1 sequence (whole entry): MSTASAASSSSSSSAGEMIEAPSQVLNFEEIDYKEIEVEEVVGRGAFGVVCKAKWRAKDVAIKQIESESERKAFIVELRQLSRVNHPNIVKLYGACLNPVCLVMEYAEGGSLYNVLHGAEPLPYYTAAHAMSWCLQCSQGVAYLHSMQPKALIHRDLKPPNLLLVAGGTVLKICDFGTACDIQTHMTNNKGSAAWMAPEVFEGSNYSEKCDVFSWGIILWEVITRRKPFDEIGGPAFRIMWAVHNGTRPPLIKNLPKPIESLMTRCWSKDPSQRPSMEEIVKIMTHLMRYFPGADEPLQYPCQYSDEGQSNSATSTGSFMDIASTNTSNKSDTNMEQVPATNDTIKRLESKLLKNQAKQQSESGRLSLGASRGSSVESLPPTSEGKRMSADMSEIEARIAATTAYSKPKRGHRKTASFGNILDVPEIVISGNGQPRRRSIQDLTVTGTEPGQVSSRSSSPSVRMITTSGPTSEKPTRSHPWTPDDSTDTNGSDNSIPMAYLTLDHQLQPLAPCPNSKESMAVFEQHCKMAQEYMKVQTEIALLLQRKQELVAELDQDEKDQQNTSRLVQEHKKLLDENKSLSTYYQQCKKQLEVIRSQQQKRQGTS
Particulars: at 1 µM.

Experiment [3] has as its target T1, Mitogen-activated protein kinase kinase kinase 7 (Homo sapiens). Particulars: at 10 µM.
The target in experiment [4] is T2, Serine/threonine-protein kinase TAO1 (Homo sapiens) (UniProt Q7L7X3).
T2 sequence (whole entry): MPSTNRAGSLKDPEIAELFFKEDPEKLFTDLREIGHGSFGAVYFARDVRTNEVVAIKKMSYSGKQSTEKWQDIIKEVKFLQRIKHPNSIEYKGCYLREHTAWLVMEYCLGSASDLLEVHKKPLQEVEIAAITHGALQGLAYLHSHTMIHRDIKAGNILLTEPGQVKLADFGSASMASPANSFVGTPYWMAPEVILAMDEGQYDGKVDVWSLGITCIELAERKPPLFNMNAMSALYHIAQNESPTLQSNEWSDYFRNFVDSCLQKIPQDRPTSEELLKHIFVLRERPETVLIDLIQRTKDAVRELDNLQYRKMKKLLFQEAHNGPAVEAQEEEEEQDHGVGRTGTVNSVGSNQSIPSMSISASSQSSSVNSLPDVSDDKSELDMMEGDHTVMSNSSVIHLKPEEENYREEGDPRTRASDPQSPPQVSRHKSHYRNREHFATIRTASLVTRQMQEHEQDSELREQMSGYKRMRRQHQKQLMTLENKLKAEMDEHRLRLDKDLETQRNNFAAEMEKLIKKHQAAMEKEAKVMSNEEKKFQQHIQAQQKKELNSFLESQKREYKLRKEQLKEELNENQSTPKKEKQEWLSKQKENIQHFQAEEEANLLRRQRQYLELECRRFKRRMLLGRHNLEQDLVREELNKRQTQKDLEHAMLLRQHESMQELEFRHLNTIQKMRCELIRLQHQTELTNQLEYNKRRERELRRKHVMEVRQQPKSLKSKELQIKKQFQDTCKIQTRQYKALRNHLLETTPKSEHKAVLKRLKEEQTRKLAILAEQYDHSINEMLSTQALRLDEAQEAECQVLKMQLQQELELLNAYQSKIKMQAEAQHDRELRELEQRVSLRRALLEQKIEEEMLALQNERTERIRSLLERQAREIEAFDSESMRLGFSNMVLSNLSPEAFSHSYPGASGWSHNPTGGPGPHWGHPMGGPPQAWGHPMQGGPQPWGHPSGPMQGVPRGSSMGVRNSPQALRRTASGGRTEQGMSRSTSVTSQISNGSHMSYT
Particulars: at 1 µM.

Experiment [5] concerns the target T2, Serine/threonine-protein kinase TAO1 (Homo sapiens). The note with it: at 10 µM.
The target of experiment [6] is T3, Serine/threonine-protein kinase TAO2 (Homo sapiens) (UniProt Q9UL54).
T3 sequence (whole entry): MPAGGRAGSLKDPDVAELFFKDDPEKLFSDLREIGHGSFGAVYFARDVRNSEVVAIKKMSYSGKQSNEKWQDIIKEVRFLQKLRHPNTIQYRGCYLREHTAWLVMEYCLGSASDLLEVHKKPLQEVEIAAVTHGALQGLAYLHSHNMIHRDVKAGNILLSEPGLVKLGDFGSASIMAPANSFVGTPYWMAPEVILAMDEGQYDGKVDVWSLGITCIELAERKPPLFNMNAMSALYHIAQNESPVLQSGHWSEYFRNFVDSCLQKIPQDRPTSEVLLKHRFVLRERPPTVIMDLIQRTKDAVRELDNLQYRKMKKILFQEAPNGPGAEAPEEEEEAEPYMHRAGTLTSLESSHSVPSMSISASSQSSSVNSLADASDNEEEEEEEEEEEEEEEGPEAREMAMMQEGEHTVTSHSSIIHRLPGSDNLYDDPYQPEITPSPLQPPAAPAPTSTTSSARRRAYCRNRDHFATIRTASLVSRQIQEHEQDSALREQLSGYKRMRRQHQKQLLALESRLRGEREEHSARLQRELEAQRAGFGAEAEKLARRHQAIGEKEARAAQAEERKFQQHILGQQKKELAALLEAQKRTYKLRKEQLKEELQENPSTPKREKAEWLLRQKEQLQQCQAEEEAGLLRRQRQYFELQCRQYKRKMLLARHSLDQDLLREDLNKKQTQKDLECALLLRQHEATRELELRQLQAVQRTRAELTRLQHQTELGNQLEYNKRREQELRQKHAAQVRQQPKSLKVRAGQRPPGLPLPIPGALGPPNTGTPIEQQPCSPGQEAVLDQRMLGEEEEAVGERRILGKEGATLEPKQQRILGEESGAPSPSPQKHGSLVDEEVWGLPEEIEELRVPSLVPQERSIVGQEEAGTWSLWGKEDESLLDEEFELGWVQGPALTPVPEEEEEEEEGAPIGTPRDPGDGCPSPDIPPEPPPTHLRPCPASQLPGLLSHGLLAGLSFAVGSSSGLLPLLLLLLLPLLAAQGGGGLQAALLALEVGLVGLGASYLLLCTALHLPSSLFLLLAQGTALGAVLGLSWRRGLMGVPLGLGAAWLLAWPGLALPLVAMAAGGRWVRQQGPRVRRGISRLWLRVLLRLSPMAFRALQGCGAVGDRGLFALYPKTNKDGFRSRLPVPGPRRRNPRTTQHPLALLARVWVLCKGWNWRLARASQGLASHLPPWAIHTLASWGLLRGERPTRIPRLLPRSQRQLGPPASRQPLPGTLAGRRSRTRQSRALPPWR
The note with it: at 1 µM.

Experiment [7] has as its target T3, Serine/threonine-protein kinase TAO2 (Homo sapiens). The note with it: at 10 µM.
Experiment [8] deals with T4, Serine/threonine-protein kinase TAO3 (Homo sapiens) (UniProt Q9H2K8).
T4 sequence (whole entry): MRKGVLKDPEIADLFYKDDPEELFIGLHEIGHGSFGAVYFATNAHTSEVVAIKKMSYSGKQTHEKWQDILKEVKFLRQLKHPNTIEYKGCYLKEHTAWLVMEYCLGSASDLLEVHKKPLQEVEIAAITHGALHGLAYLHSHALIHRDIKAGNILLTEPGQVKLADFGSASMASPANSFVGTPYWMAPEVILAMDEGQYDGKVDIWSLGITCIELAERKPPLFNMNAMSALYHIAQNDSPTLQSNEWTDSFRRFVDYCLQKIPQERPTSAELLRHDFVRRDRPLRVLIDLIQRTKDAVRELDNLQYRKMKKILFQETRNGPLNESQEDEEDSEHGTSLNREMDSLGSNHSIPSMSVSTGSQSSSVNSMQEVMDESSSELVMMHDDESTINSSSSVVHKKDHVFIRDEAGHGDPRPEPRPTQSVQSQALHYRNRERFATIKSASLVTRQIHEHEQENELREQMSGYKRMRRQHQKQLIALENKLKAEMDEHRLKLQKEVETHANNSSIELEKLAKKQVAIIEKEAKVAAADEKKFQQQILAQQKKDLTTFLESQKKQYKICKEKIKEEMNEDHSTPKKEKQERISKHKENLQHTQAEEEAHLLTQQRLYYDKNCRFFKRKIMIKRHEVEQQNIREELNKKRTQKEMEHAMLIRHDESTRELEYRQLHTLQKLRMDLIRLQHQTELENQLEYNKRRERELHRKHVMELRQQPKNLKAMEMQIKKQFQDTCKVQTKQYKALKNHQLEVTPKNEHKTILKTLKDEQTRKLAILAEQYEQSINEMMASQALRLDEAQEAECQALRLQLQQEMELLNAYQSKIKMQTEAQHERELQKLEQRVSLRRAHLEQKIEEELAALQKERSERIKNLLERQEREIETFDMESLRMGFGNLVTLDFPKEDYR
The note with it: at 1 µM.

Experiment [9] has as its target T4, Serine/threonine-protein kinase TAO3 (Homo sapiens). Particulars: at 10 µM.
The target of experiment [10] is T5, Serine/threonine-protein kinase TBK1 (Homo sapiens) (UniProt Q9UHD2).
T5 sequence (whole entry): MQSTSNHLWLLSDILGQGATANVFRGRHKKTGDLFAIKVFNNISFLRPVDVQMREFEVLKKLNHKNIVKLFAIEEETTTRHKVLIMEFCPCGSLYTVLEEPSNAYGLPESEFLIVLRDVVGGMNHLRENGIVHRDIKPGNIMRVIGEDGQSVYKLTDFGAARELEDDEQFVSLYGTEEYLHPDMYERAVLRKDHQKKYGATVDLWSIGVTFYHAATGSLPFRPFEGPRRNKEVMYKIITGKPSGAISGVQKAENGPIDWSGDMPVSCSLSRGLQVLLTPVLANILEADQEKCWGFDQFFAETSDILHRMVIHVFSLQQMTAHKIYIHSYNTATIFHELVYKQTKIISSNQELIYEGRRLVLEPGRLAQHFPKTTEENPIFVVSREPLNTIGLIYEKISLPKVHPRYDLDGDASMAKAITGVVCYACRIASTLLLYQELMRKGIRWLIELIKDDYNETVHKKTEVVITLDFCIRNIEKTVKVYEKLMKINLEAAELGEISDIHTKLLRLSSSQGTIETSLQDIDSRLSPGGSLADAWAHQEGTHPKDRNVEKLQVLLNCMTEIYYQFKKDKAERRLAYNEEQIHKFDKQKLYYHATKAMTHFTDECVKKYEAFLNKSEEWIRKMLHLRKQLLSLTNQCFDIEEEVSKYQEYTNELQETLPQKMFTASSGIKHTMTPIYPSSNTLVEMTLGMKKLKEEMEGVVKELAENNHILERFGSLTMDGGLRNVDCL
The note with it: at 1 µM.

In the case of `O=Nc1c(-c2c(O)[nH]c3ccccc23)[nH]c2ccccc12`, the residual activity stood at 60% in experiment [1]; 64% in [2]; 71% in [3]; 83% in experiment [4]; 39% in [5]; 75% in experiment [6]. In addition, the residual activity in experiment [7] amounted to 26%; in experiment [8], 85%; in [9], 28%; in experiment [10] it was 9%.

For the origin of these results see ChEMBL document CHEMBL2218924, “A broad activity screen in support of a chemogenomic map for kinase signalling research and drug discovery” (Biochem J, 2013).
